High-throughput results as filed in PubChem.
IDE exosite FP = exo-site inhibitors of human IDE, primary screen, biochemical, fluorescence anisotropy, probe displacement; AID 1259349, 2017; z-score at 20 µM; 6.3% of 17,000 active; Insulin-degrading enzyme (Homo sapiens), P14735; purified IDE, FL-6b probe fluorescence polarization; stronger effect = lower value;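 active = z-score of -3 or lower, meaning strong loss of probe binding signal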;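 also: His-tagged human IDE residues 42-1019 made in E. coli with 30 nM FL-6b probe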
Target sequence (P14735 42-1019 limits assumed): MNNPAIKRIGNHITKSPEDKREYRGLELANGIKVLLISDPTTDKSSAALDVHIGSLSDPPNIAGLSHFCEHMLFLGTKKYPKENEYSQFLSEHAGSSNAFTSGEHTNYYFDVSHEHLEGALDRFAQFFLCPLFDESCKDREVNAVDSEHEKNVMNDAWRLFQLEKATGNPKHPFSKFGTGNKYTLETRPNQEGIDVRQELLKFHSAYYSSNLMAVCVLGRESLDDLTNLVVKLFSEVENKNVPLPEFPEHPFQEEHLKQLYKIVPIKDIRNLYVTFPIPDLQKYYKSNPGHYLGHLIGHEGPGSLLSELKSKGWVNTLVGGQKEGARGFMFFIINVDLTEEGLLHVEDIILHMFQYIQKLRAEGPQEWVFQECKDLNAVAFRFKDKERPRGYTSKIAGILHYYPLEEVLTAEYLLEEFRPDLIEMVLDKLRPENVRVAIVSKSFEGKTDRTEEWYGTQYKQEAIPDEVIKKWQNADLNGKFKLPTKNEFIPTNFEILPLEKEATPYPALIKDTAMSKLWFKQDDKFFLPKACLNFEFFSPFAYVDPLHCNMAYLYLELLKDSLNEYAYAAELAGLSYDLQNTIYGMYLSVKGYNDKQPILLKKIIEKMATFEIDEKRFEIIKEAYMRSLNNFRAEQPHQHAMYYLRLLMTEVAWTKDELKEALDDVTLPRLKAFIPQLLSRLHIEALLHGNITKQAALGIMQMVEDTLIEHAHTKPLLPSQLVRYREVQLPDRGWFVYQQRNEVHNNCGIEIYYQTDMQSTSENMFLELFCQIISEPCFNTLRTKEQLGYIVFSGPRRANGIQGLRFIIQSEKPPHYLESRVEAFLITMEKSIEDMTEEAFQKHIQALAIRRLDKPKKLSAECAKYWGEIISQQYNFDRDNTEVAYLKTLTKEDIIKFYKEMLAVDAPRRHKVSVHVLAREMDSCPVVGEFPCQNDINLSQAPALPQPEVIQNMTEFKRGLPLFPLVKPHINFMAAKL
A number is an active result; 0 = inactive; ! = not active in a repeat. The sample as a whole holds a higher share of hits than the screen did.

SMILES | IDE exosite FP
COCC#Cc1ccc([C@H]2[C@@H](CO)N3C(=O)CN(C(=O)c4cccnc4)C[C@H]23)cc1 | 0
COc1cccc(-c2ccc([C@H]3[C@@H](C#N)N(C(=O)c4ccccn4)[C@@H]3CO)cc2)c1 | -4.3
N#C[C@H]1[C@@H](c2ccc(/C=C/c3ccccc3)cc2)[C@@H](CO)N1C(=O)C1CCOCC1 | 0
O=C(Cc1ccccn1)N1CC(=O)N2[C@@H](CO)[C@@H](c3ccc(C#CC4CCCCC4)cc3)[C@@H]2C1 | 0
CCC(=O)N[C@H]1CC[C@@H](CC(=O)NCc2ccccc2F)O[C@@H]1CO | 0
COc1ccccc1NC(=O)N1CC(=O)N2[C@H](C1)[C@H](c1ccc(C#CC(C)C)cc1)[C@@H]2CO | 0
CC(C)NC(=O)N1CCCCN2[C@H](C1)[C@@H](c1ccc(Br)cc1)[C@@H]2CO | 0
COc1cccc(C#Cc2ccc([C@H]3[C@@H](C#N)N(C(=O)c4ccccn4)[C@@H]3CO)cc2)c1 | 0
O=C(Nc1ccccc1F)N1[C@@H]2CNC[C@H]1C2c1ccc(-c2cccnc2)cc1 (stereo partly drawn) | -3.26!
COc1ccc(C#Cc2ccc([C@H]3[C@@H](CO)N4C(=O)CN(C(C)=O)C[C@H]34)cc2)cc1 | 0
COc1cccc(C#Cc2ccc([C@H]3[C@H]4CN(C(C)=O)CC(=O)N4[C@H]3CO)cc2)c1 | -7.9
CCCC#Cc1ccc([C@H]2[C@@H](CO)N3CCCCN(C(=O)NC4CCCC4)C[C@H]23)cc1 | -3.2
Cc1ccccc1-c1ccc([C@H]2[C@@H](CO)N3CCCCN(S(=O)(=O)c4cn(C)cn4)C[C@@H]23)cc1 | -3.4
CCCNC(=O)N1C[C@@H]2[C@H](c3ccccc31)[C@H](CO)N2C(=O)Nc1ccccc1F | 0
O=C(C[C@H]1CC[C@H]2[C@@H](COC[C@@H](O)CN2S(=O)(=O)c2ccc(F)cc2)O1)NCCN1CCCCC1 | 0
COc1cccc(-c2ccc([C@@H]3[C@@H](CO)N4C(=O)CN(C(=O)c5cccnc5)C[C@H]34)cc2)c1 | 0
C[C@H](CO)N1C[C@H](C)[C@H](CN(C)C(=O)c2ccc(N3CCN(C)CC3)cc2)OCc2cn(nn2)CCCC1=O | 0
COc1cccc(-c2ccc(C3[C@H]4CNC[C@@H]3N4C(=O)Nc3ccccc3OC)cc2)c1 (stereo partly drawn) | -3.87
N#Cc1cccc(-c2ccc(C3[C@@H]4CN(C(=O)C5CCOCC5)C[C@H]3N4)cc2)c1 (stereo partly drawn) | 0
COc1ccc(C#Cc2ccc([C@H]3[C@H](CO)N4C(=O)CN(C(=O)C5CCOCC5)C[C@@H]34)cc2)cc1 | 0
O=C(NCCc1ccncc1)[C@H]1[C@H](CO)[C@H]2Cn3c(cccc3=O)[C@@H]1N2Cc1ccccc1F | 0
COc1cccc(S(=O)(=O)N2CC[C@@H]3[C@H](CO)Nc4ccc(C5=CCCCC5)cc4[C@@H]32)c1 | 0
O=C(c1ccc(F)cc1)N1CC(=O)N2[C@H](C1)[C@H](c1ccc(/C=C/c3ccccc3)cc1)[C@@H]2CO | 0
COc1ccc(-c2ccc([C@H]3[C@H](CO)N4CCCCN(C(=O)NC(C)C)C[C@@H]34)cc2)cc1 | -7.32
COc1ccc([C@@H]2CC=CC[C@@H](C)Oc3ccccc3C(=O)N(C)[C@@H](C(C)C)C(=O)N2)c(OC)c1 (mixture of isomers) | 0
SMILES | IDE exosite FP
C[C@@H]1CN([C@H](C)CO)C(=O)c2cc(NS(C)(=O)=O)ccc2O[C@@H](C)CCCCO[C@@H]1CN(C)CC1CCCCC1 | 0
O=C(c1ccccn1)N1CC(=O)N2[C@H](CO)[C@@H](c3ccc(C#CCc4ccccc4)cc3)[C@H]2C1 | 0
C[C@@H]1CCCCO[C@@H](CN(C)C(=O)Nc2ccc(C(F)(F)F)cc2)[C@@H](C)CN([C@H](C)CO)C(=O)c2cc(NS(=O)(=O)c3cn(C)cn3)ccc2O1 | 0
CCCC#Cc1ccc([C@@H]2[C@@H](CO)N3CCCCN(C(=O)NC4CCCC4)C[C@@H]23)cc1 | 0
COCC(=O)N1CC(=O)N2[C@H](C1)[C@@H](c1ccc(C#CCc3ccccc3)cc1)[C@@H]2CO | 0
CCCC#Cc1ccc([C@H]2[C@@H](CO)N(C(C)=O)[C@@H]2CNC(=O)C2CC2)cc1 | 0
N#C[C@H]1[C@@H](c2ccc(C#Cc3ccccc3F)cc2)[C@@H](CO)N1C(=O)C1CC1 | -3.4
Cc1cccc(-c2ccc([C@@H]3[C@H]4CN(C(=O)NC5CCCCC5)CC(=O)N4[C@H]3CO)cc2)c1 | -15.8
CN(C)CC#Cc1ccc([C@@H]2[C@@H](CO)N3C(=O)CN(C(=O)c4ccccc4)C[C@@H]23)cc1 | 0
CN1CCCCN2[C@@H](CO)[C@@H](c3ccc(-c4ccc(F)cc4)cc3)[C@@H]2C1 | 0
COc1ccc(-c2ccc([C@H]3[C@@H](CO)N4C(=O)CN(C(=O)C5CC5)C[C@@H]34)cc2)cc1 | 0
COc1ccccc1-c1ccc(C2[C@H]3CNC[C@@H]2N3C(=O)Nc2ccccc2Cl)cc1 (stereo partly drawn) | -3.24
CN(C)C(=O)C[C@@H]1C[C@@H]2c3cc(NC(=O)c4cccnc4)ccc3O[C@@H]2[C@@H](CO)O1 | 0
N#C[C@@H]1[C@H](c2ccc(-c3ccccc3F)cc2)[C@H](CO)N1C(=O)C1CCC1 | 0
N#C[C@H]1[C@@H](c2ccc(-c3cccnc3)cc2)[C@@H](CO)N1C(=O)C1CCOCC1 | -3
N#C[C@H]1[C@@H](c2ccccc2)[C@H](CO)N1C(=O)c1cc(Cl)cc(Cl)c1 | 0
Cc1cccc(-c2ccc([C@H]3[C@@H](CO)N4CCCCN(Cc5ccncc5)C[C@@H]34)cc2)c1 | -5.8
CCCNC(=O)N1CC(=O)N2[C@H](C1)[C@H](c1ccc(-c3ccc(C)cc3)cc1)[C@@H]2CO | -3.6
C[C@H](NC(=O)C[C@H]1CC[C@H]2[C@@H](COc3ccc(NC(=O)C4CCOCC4)cc3C(=O)N2C)O1)c1ccccc1 | 0
COc1ccc(C#Cc2ccc([C@@H]3[C@H](CO)N4C(=O)CN(C(=O)c5cccnc5)C[C@@H]34)cc2)cc1 | 0
CCC(=O)N1CCCCN2[C@H](CO)[C@@H](c3ccc(C#Cc4ccccc4F)cc3)[C@H]2C1 | 0
C[C@H]1CN([C@@H](C)CO)C(=O)c2c(c3ccccc3n2C)-c2ccccc2CO[C@H]1CN(C)C(=O)[C@@H](Cc1ccccc1)N(C)C | 0
C/C=C/c1ccc([C@@H]2[C@H]3CN(Cc4ccc(F)cc4)CC(=O)N3[C@H]2CO)cc1 | 0
CCC(=O)N1CC(=O)N2[C@H](C1)[C@@H](c1ccc(C#Cc3cccc(F)c3)cc1)[C@@H]2CO | 0
COc1cccc(-c2ccc([C@@H]3[C@@H](C#N)N(C(=O)Cc4ccccc4)[C@H]3CO)cc2)c1 | 0
SMILES | IDE exosite FP
CC(C)[C@H]1COCc2cn(nn2)CCC[C@@H](C)C(=O)N1 | 0
COc1ccc(-c2ccc([C@H]3[C@@H](CO)N4CCCCN(C(=O)NC(C)C)C[C@H]34)cc2)cc1 | 0
O=C(NC[C@@H]1N[C@@H](CO)[C@@H]1c1ccccc1)c1ccccc1F | 0
CS(=O)(=O)N1CC(=O)N2[C@H](CO)[C@@H](c3ccc(C#CCc4ccccc4)cc3)[C@H]2C1 | 0
COc1cccc(-c2ccc([C@H]3[C@@H](CO)N4C(=O)CN(C(=O)c5cccnc5)C[C@H]34)cc2)c1 | -4.9
COCC(=O)NC[C@H]1[C@H](c2ccc(-c3ccccc3)cc2)[C@@H](CO)N1C(C)=O | 0
CN(C)CC(=O)N1CC(=O)N2[C@H](CO)[C@@H](c3ccc(-c4ccc(C#N)cc4)cc3)[C@H]2C1 | 0
C[C@@H]1CN([C@H](C)CO)C(=O)c2ccccc2-c2ccccc2CO[C@@H]1CN(C)S(=O)(=O)c1ccc([N+](=O)[O-])cc1 | 0
